From PubChem BioAssay AID624300 (Southern Research Specialized Biocontainment Screening …, 2012)
About 360 (15%) of roughly 2,400 compounds were called active.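 Rule for the calls: active = viability falls under 70% at one or more tested concentrations, taken as toxicity; inactive = viability stays over 70% at every dose.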 A selection follows. Results with a measured potency or affinity are listed apart.

Assay: HeLa cell cytotoxicity, dose response, cytotoxicity control for MgcRacGAP inhibitor project (AID 624300)
Conditions: CellTiter-Glo luminescence, 24 h; series mostly up to 100 µM

**Q.** For CCCCn1c(C)cc2cc(O)ccc21, which outcome is on record?
**A.** inactive

**Q.** With COc1ccc(N2CCN(C(=O)c3ccccc3N(C)S(=O)(=O)c3ccccc3)CC2)cc1 as the compound, how does the outcome read?
**A.** inactive

**Q.** With COc1cc(CNCc2cc(OC)c(OC)c(OC)c2)cc(OC)c1 as the compound, how does the outcome read?
**A.** inactive

**Q.** Which outcome does the source give for COc1cc2c(cc1NCc1ccc3c(c1)OCO3)oc1ccccc12 here?
**A.** inactive

**Q.** For CCc1cc(/C(Cc2cscn2)=N\O)c(O)cc1O, which outcome is on record?
**A.** inactive

**Q.** With CCN(CC)c1ccc(NC(=O)COC(=O)CCc2cc(OC)c(OC)c(OC)c2)cc1 as the compound, how does the outcome read?
**A.** inactive

**Q.** Which outcome does the source give for O=C(CN1CCN(C/C=C/c2ccccc2)CC1)Nc1ccccc1C(=O)NC1CC1 here?
**A.** inactive

**Q.** With COc1ccccc1CNCC(=O)NCc1ccc(C)cc1 as the compound, how does the outcome read?
**A.** inactive

**Q.** Which outcome does the source give for CCn1c2ccccc2c2cc(NC(=O)CNC)ccc21 here?
**A.** inactive

**Q.** Which outcome does the source give for CCn1c2ccccc2c2cc(N)ccc21 here?
**A.** inactive

**Q.** Which outcome does the source give for COc1cc(CNCc2ccccc2C(F)(F)F)cc(OC)c1 here?
**A.** inactive

**Q.** With COc1ccc(/C=N\NC(=O)c2ccc(=O)[nH]n2)cc1O as the compound, how does the outcome read?
**A.** inactive

**Q.** With O=C(c1cccc(F)c1)N1CCN(C2CCCCC2)CC1 as the compound, how does the outcome read?
**A.** inactive

**Q.** Which outcome does the source give for CN(C)CCCNc1ncnc2sc(-c3ccccc3)cc12 here?
**A.** inactive

**Q.** Which outcome does the source give for Cc1cc(C)c(OCCCCN2CCC(C)CC2)c(Br)c1 here?
**A.** inactive

**Q.** For O=C(CN1CCN(c2ccc(O)cc2)CC1)NC(=O)NCc1ccco1, which outcome is on record?
**A.** inactive

**Q.** Which outcome does the source give for COc1cc(/C=N\NC(=O)CNC(=O)C2COc3ccccc3O2)ccc1O (centres undefined) here?
**A.** inactive

**Q.** With Oc1ccc(C2=Nn3c(nnc3-c3ccco3)SC2)cc1O as the compound, how does the outcome read?
**A.** inactive

**Q.** With CCN(CC)c1ccc(NC(=O)COC(=O)CCC(=O)c2cccs2)cc1 as the compound, how does the outcome read?
**A.** inactive

**Q.** Which outcome does the source give for O=C(Cc1coc2cc(O)ccc12)NNC(=O)c1cccs1 here?
**A.** inactive

**Q.** With CN(C)c1ccc(C(=O)NC2(N3CCC3=O)CCCC2)cc1 as the compound, how does the outcome read?
**A.** inactive

**Q.** Which outcome does the source give for Cc1ccn2c(NC3CCCC3)c(-c3ccncc3)nc2c1 here?
**A.** inactive

**Q.** With Cc1ccc(Nc2c(-c3ccco3)nc3ccccn23)cc1 as the compound, how does the outcome read?
**A.** inactive

**Q.** For O=CNc1ccc2c(c1)Cc1cccc(NC=O)c1-2, which outcome is on record?
**A.** inactive

**Q.** With O=C(CNCc1ccco1)Nc1ccc(Oc2ccccc2)cc1 as the compound, how does the outcome read?
**A.** inactive

**Q.** Which outcome does the source give for Cc1ccccc1OCCn1c(=S)[nH]c2c(N)ncnc21 here?
**A.** inactive

**Q.** With CC1CC(C)CN(CC(=O)NC(c2ccccc2)c2ccccc2)C1 (centres undefined) as the compound, how does the outcome read?
**A.** inactive

**Q.** For Cc1c(-c2ccccc2)sc(N)c1C(=O)N1CCOCC1, which outcome is on record?
**A.** inactive

**Q.** With CCN(CC)c1ccc(NC(=O)C2=CC=CN3CCS(=O)(=O)N=C23)cc1 as the compound, how does the outcome read?
**A.** inactive

**Q.** With CCOc1cc(/C=C2\N=C3CCCCCN3C2=O)ccc1O as the compound, how does the outcome read?
**A.** inactive

**Q.** For CCOC(=O)C1=C(O)/C(=C\c2ccc(O)c(OCC)c2)N=C1C, which outcome is on record?
**A.** inactive

**Q.** For COc1ccccc1N1CCN(CC(=O)NCC2CCCO2)CC1 (centres undefined), which outcome is on record?
**A.** inactive

**Q.** For Cc1cc(C)nc(SCC(=O)c2ccc(O)c(O)c2)n1, which outcome is on record?
**A.** inactive

**Q.** Which outcome does the source give for O=C(CSc1nnnn1-c1ccc(F)cc1)c1ccc(O)c(O)c1 here?
**A.** inactive

**Q.** With COc1cc(/C=N/NC(=O)c2ccc(N3CCCC3=O)cc2)ccc1O as the compound, how does the outcome read?
**A.** inactive

**Q.** For COc1cccc2cc(C(=O)Oc3ccc(NC(C)=O)cc3)c(=O)oc12, which outcome is on record?
**A.** inactive

**Q.** With Cc1ccc(C)c(OCC(O)CN2CCC(C)CC2)c1C (centres undefined) as the compound, how does the outcome read?
**A.** inactive

**Q.** Which outcome does the source give for O=S(=O)(c1ccc2ccccc2c1)N1CCN(c2ccc(O)cc2)CC1 here?
**A.** inactive

**Q.** For Cc1ccc(S(=O)(=O)N2CCN(C(=O)CN3CCN(c4ccc(O)cc4)CC3)CC2)cc1, which outcome is on record?
**A.** inactive

**Q.** For COc1cc(C(=O)N/N=C/c2cn(Cc3ccccc3)c3ccccc23)ccc1O, which outcome is on record?
**A.** inactive

**Q.** For O=C1CCCC(O)=C1C=Nc1ccc(O)cc1, which outcome is on record?
**A.** inactive

**Q.** For COc1cc(/C=N/N=C2\CC3CCC2(C)C3(C)C)ccc1O (centres undefined), which outcome is on record?
**A.** inactive

**Q.** For CCN(CC)c1ccc(/C=N/NC(=O)c2cc3ccccc3[nH]2)cc1, which outcome is on record?
**A.** inactive

**Q.** With O=C(C[n+]1ccccc1)N/N=C/c1ccc(O)cc1 as the compound, how does the outcome read?
**A.** inactive

**Q.** Which outcome does the source give for COc1ccc(C)cc1NC(=O)C(NCC(O)c1ccccc1)c1ccccc1 (centres undefined) here?
**A.** inactive

**Q.** Which outcome does the source give for CC(=O)N1CCN(c2ccc(NCc3ccccc3)cc2)CC1 here?
**A.** inactive

**Q.** Which outcome does the source give for CCc1nc(Nc2ccc(N3CCN(C(C)=O)CC3)cc2)c2oc3ccccc3c2n1 here?
**A.** inactive

**Q.** For COc1cc(/C=C/C(=O)OCC(=O)c2ccc(OC(F)F)cc2)ccc1O, which outcome is on record?
**A.** inactive

**Q.** With CCN(CC)c1ccc(NC(=O)c2ccc3c(c2)OCO3)cc1 as the compound, how does the outcome read?
**A.** inactive

**Q.** With CCN(CC)c1ccc(NC(=O)c2ccc(S(=O)(=O)N3CCOCC3)cc2)cc1 as the compound, how does the outcome read?
**A.** inactive

**Q.** Which outcome does the source give for C/C=C(\C)CN1CCN(c2ccc(C)cc2)CC1 here?
**A.** inactive

**Q.** For N#C/C(=C\c1ccc(N2CCOCC2)o1)c1nc2ccccc2[nH]1, which outcome is on record?
**A.** inactive

**Q.** Which outcome does the source give for N#C/C(=C/c1ccc(N2CCOCC2)o1)c1nc2ccccc2[nH]1 here?
**A.** inactive

**Q.** With CN1C=CC=C/C1=C(\C#N)c1nc2ccccc2[nH]1 as the compound, how does the outcome read?
**A.** inactive

**Q.** For COc1cc(/C=C(\C#N)C(=O)Nc2ccc3c(c2)OCCO3)ccc1O, which outcome is on record?
**A.** inactive

**Q.** With COc1cc(/C=C(\C#N)C(=O)c2c[nH]c3ccccc23)cc(OC)c1O as the compound, how does the outcome read?
**A.** inactive

**Q.** For COc1ccccc1N1CCN(/N=C/c2cc(OC)c(O)c(OC)c2)CC1, which outcome is on record?
**A.** inactive

**Q.** For COc1ccc(CN2CCN(Cc3ccccc3F)CC2)cc1OC, which outcome is on record?
**A.** inactive

**Q.** Which outcome does the source give for CN(c1ccccc1)S(=O)(=O)c1cccc(C(=O)NCCc2ccc(O)c(O)c2)c1 here?
**A.** inactive
